Among the data in PubChem BioAssay AID686940 (The Scripps Research Institute Molecular Screening Center, 2013) are inhibition values, retold here.

Molecules are shown by their SMILES. The whole screen tested about 370,000 compounds, of which about 2,600 (0.7%) were called active. The sample holds actives, similar compounds and a random draw of the others, so the mix is not that of the screen. Values without a mark were called inactive.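 How the source made its calls: active means inhibition above a per-plate cutoff, mean inhibition of test wells between control levels plus 3 SD (cut at about 38% in these data); inactive means the rest.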

The target of this experiment is COUP transcription factor 2 (Homo sapiens) (UniProt P24468). In words: COUP-TFII reporter suppression in human cells – cell-based, luciferase reporter, HEK293T, luminescence, primary screen (AID 686940).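 Further: cells cotransfected with COUP-TFII expression vector driving the NGFI-A reporter; 0% = median of COUP-TF2 test wells and 100% = reporter-only cells.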 The conditions noted are these: HEK293T NGFI-A luciferase reporter, at 8.6 µM, active compounds read high. In general terms: Reporter assays use an easily measured gene product as a stand-in for the process of interest.
Chain of COUP transcription factor 2 (Homo sapiens) (P24468 whole entry, looked up): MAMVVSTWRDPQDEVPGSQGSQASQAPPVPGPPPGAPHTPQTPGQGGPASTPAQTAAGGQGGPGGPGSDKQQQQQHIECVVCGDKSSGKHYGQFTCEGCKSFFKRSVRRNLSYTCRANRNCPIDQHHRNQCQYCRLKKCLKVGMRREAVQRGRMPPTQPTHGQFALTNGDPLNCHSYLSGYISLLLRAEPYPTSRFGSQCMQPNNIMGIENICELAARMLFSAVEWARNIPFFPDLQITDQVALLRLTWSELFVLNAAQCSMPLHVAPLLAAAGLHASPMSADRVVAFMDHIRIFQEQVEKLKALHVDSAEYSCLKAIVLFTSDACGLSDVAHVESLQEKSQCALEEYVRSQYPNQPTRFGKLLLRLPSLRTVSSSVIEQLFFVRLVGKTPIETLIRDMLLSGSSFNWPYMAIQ
As usually defined, the inhibition is the change of the read-out against control, counted positive when it falls. As to `O=C(Nc1ccc(CN2CCOCC2)cc1)c1cc(Cl)ccc1Cl`, the inhibition is 5.94%.

For the compound `CCOC(=O)c1csc(NC(=O)Nc2cccc(OC)c2)n1`, the inhibition is -7.28%.

As for `Cc1ccc2nc(-c3ccccc3)c(CC3CCCCC3)n2c1`, the inhibition is -52.4%.

`O=C(Nc1ccc(CSc2ccccc2)cc1)c1ccc(CN2CCOCC2)cc1`: the inhibition is 68.5% (active).

For `COC(=O)[C@@]12CCCCC3=C1N(CCC3)C(=O)[C@H]2CC(=O)NCc1cccc2ccccc12`, the inhibition was -8.73%.

On to `CCCCNC(=O)C[C@H]1C[C@@]2(C(=O)OC)C(=C[C@H](COCc3ccccc3)O[C@@H]2C)N(Cc2ccc(Cl)cc2Cl)C1=O`, for which the inhibition is 1.56%.

Regarding `CCCOc1ccc(Oc2c(Cl)cnn(Cc3cccc4ccccc34)c2=O)cc1`, the inhibition was 3.48%.

In the case of `Cn1ccc(=NC=C(C#N)C#N)c2ccccc21`, the inhibition was -6.63%.

As for `C=CCN1C(=O)[C@H](CC(=O)N2CCN(C(=O)OCC)CC2)[C@@]2(C(=O)OCC)CCCC=C12`, the inhibition is -10.2%.

Take `COc1ccc(C(=O)NC2CC(C)(C)Cc3c2cnn3-c2ccccc2)c(OC)c1` (stereo unspecified): the inhibition was -0.91%.

Regarding `O=C(N1CCOCC1)N1CC[C@H]2[C@H](CCCN2Cc2ccc(F)cc2)C1`, the inhibition is 6.77%.

As to `CCCCOCCCNC(=O)C[C@H]1C[C@@]2(C(=O)OC)C(=C[C@H](COCc3ccccc3)O[C@@H]2C)N(Cc2cccc3ccccc23)C1=O`, the inhibition was 14.6%.

Regarding `CCOc1ccc(-n2c(SCC(=O)Nc3cc(C)c(NC(=O)c4ccccc4)cc3OC)nnc2-c2cccs2)cc1`, the inhibition was 27.9%.

Regarding `O=C1Nc2ccccc2OC1CC(=O)N1CCCCCCC1` (stereo unspecified), the inhibition was 18.8%.

As to `CC(=O)N1CCCc2cc(S(=O)(=O)N3CCCC(C(=O)N4CCN(c5cccc(Cl)c5)CC4)C3)ccc21` (stereo unspecified), the inhibition was 76.9% (active).

`COC(=O)[C@]12C[C@H](CC(=O)NCc3ccccc3)C(=O)N(CCC3=CCCCC3)C1=C[C@H](C(C)C)O[C@@H]2C1CC1`: the inhibition was 2.64%.

Regarding `COc1cc(CC(=O)Nc2nc(-c3ccc(F)c(F)c3)cs2)cc(OC)c1OC`, the inhibition was 64.1% (active).

Turning to `OCCN1CCN(c2ncnc3c2ncn3[C@H]2CN(Cc3ccco3)C[C@@H](CO)O2)CC1`, the inhibition was -8.87%.

As to `CCCOC(=O)c1[nH]c2c(c1C)C(=O)CC(c1cc(OC)c(OC)c(OC)c1)C2` (stereo unspecified), the inhibition was 62.1% (active).

For the compound `C=CCN1C(=O)[C@@H](CC(=O)N2CCN(C(=O)c3ccco3)CC2)[C@]2(C(=O)OC)CCCCC=C12`, the inhibition was -0.82%.

Turning to `CCOC(=O)C1=C(N)N2C(=O)C(C)SC2=C(C(=O)OCC)C1c1cc(OC)c(OC)c(OC)c1` (stereo unspecified), the inhibition is -10.4%.

For `CCCOc1ccc(Cc2c(Cl)nc(SC)nc2NC)cc1`, the inhibition was 46.9% (active).

As for `Fc1ccc2nc(COCc3nc4ccc(F)cc4[nH]3)[nH]c2c1`, the inhibition is -29.3%.

For `CCOC(=O)[C@]12CCCC=C1N(CCCOC)C(=O)[C@@H]2CC(=O)N1CCOCC1`, the inhibition is 13%.

`COc1cccc(CNc2nc(NCc3cccs3)nc3ccsc23)c1`: the inhibition was 45.6% (active).

As for `CCn1ccnc1CN(C)C(=O)c1cc(COc2ccc(Cl)cc2OC)on1`, the inhibition was -30.8%.

Consider `C/C(CCc1ccccc1)=N\NC(=O)c1ccc(CN2CCOCC2)cc1`, for which the inhibition was -14.4%.

`C=CCn1c(SCC(N)=O)nnc1-c1ccccc1OC`: the inhibition is 9.3%.

Consider `COc1ccc(-n2c(C)cc(C(=O)CSc3nnc(-c4cccs4)o3)c2C)cc1`, for which the inhibition was 54.9% (active).

On to `CSc1ccc(C=Nn2c(-c3ccc(F)cc3)n[nH]c2=S)cc1`, for which the inhibition was -7.74%.

In the case of `Cc1ccc(C(=O)C2CCN(CC(=O)NCCC(C)C)CC2)cc1`, the inhibition is 6.65%.

As to `O=C(NCCSCc1ccccc1)c1ccc(Cl)c(S(=O)(=O)N2CCOCC2)c1`, the inhibition was 11%.

Take `N#C[C@]1(S(=O)(=O)c2ccccc2)C[C@@H]2ON=C(c3cccc(Br)c3)[C@@H]2C1`: the inhibition was 52.9% (active).

For the compound `COc1ccc(-c2cc(-c3nnc(SCc4ccc([N+](=O)[O-])cc4)n3N)[nH]n2)cc1`, the inhibition is 11.7%.

Consider `COc1cccc(CNc2nc3cc(-c4csc5ccccc45)sc3c(=O)n2C)c1`, for which the inhibition was 5.09%.

On to `O=C(NCC1CCCO1)c1ccc(S(=O)(=O)Nc2ccc(F)cc2)cc1` (stereo unspecified), for which the inhibition is -7.6%.

As to `N[C@@H](Cc1ccccc1)C(=O)N1CCC[C@@H]1C(=O)N1CCC2CCN(S(=O)(=O)c3ccccc3)CC21` (stereo partly specified), the inhibition was 2.4%.

Take `Clc1ccc(-n2c(SC/C=C/c3ccccc3)nnc2-c2ccco2)cc1`: the inhibition was 13.9%.

On to `C=CCn1c(C)cc(C2=NNC(=NCC)SC2)c1C`, for which the inhibition was 94.5% (active).

`CCOC(=O)CNc1nc(Cl)nc(Nc2ccc(OC)cc2OC)n1`: the inhibition was 9.09%.

Take `CCn1c(NCCc2ccc(OC)c(OC)c2)nc2c1c(=O)n(C)c(=O)n2C`: the inhibition is -1.49%.

Take `O=C(c1c(F)cccc1Cl)N1CCN(S(=O)(=O)c2ccc3c(c2)OCCCO3)CC1`: the inhibition was 18%.

With `COCC1CCCCN1C(=O)c1cc(COc2ccc(C)c(C)c2)on1` (stereo unspecified), the inhibition was -30%.

For `COC(=O)C[C@H]1CC[C@H]2[C@H](COc3ccc(NC(=O)C4CC4)cc3C(=O)N2C)O1`, the inhibition was -12.2%.

As for `O=C(CN1CCCc2ccccc21)NCc1ccc(F)cc1`, the inhibition is 5.12%.

Regarding `CC(C)Nc1nc(NCCOc2ccccc2Cl)c2sccc2n1`, the inhibition was 19.2%.

Take `Cc1cccc(C(=O)Nc2c(-c3ccc(F)cc3)nc3ncccn23)c1`: the inhibition is -5.63%.

In the case of `Cc1ccc(S(=O)(=O)N2CCC3(CC2)OCCO3)c(C)c1`, the inhibition is 0.83%.

Consider `CC1(C)CC(N2CCN(C(c3ccccc3)c3ccccc3)CC2)=CC(=[N+]2CCCCC2)C1`, for which the inhibition was 85.2% (active).

For the compound `O=C(NCc1ccncc1)C(=O)NCc1ccco1`, the inhibition is 2.85%.

Consider `CCc1ccc(-c2nc(SCC(=O)NC3CCCC3)n[nH]2)cc1`, for which the inhibition was 53.3% (active).

As to `CN(C(=O)c1cccc(NC(=O)Cc2cccc(NC(=O)C3CCCN(C(=O)C4CC4)C3)c2)c1)C1CCC1` (stereo unspecified), the inhibition is 2.2%.

As to `CCCNC(=O)C1(C)CCN1C(=O)Cc1ccc(-c2ccccc2)cc1` (stereo unspecified), the inhibition is 27.8%.

As for `CCOC(=O)[C@]12CCCCC/C=C\1N(Cc1ccc(OC)cc1)C(=O)[C@H]2CC(=O)NCCCN1CCCC1=O`, the inhibition was 1.89%.

For the compound `O=C(Nc1ccccc1C(=O)N1CCOCC1)c1ccc(CSc2ccccc2)cc1`, the inhibition was 6.62%.

For `Cc1ccc(S(=O)(=O)NCCC(=O)NC2CCN(Cc3ccccc3)CC2)cc1`, the inhibition is 9.92%.
